Data on 39 molecules can be found in PubChem BioAssay.

Results filed as inconclusive are left out. The source made the active and inactive calls. Unless noted, cut-off not given; nearly all actives show AC50 up to about 26 µM.

The first test can be described thus: P. berghei load reduction in hepatocytes – cell-based, HepG2, luciferase luminescence, HepG2 viability, primary screen (AID 624349; in the data active means parasite load remaining mostly below about 12%, no sharp cut-off; inactive means mostly above about 10%;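 further: 100% = mean of DMSO negative control wells on the same plate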). The following applies: P. berghei liver stage in HepG2, luciferase luminescence, concentration not given here; parasite load remaining: stronger effect = lower value; viability: measured here: HepG2 viability without parasites.
The term viability denotes a read-out of living cells in per cent, often relative to untreated cells. Take `Nc1cccc(-c2cc3c(Oc4cccc(O)c4)ncnc3[nH]2)c1`: the viability came to 64.3% and the parasite load remaining is 28.2% (inactive). Regarding `Nc1ccn([C@@H]2O[C@H](CO)[C@@H](O)C2(F)F)c(=O)n1`, the parasite load remaining is 8.34% (inactive) and the viability was found to be 190%.

Regarding `COc1cc2ncnc(Nc3cccc(Cl)c3)c2cc1OC`, the viability was found to be 78.3% and the parasite load remaining was 63.9% (inactive).

A short description of the next test: viability loss in pontine glioma line – cell-based, SU-DIPG-XVII, MIPE5.0, CellTiter-Glo, qHTS, dose response (AID 1347060).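 On AC50: cells exposed to compound for 48 hours before viability readout.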 The following applies: CellTiter-Glo ATP luminescence.
For orientation: AC50 means the concentration at which the activity in the assay is half-maximal. As to `OCCn1cc(-c2ccc3c(c2)CC/C3=N\O)c(-c2ccncc2)n1`, the AC50 is 14.8 µM (active). Regarding `CNc1nc(Nc2ccc(C(=O)N3CCOCC3)cc2OC)ncc1Cl`, the result was inactive.

For `COc1ccc(-c2cc3nccn3c(Nc3ncccc3C(N)=O)n2)cc1OC`, the AC50 was 11.8 µM (active). Consider `CC(C)(C)NC(=O)c1cncn1C1CCN(c2ccc(-c3nnc(C(F)(F)F)o3)cn2)CC1`, for which the AC50 is 10.5 µM (active).

On to `CC[C@H](CC#N)OC(=O)N[C@@H](C)c1cccc(NC(=O)Nc2ccc(-c3cnco3)c(OC)c2)c1`, for which the AC50 is 0.525 µM (active). For the molecule `O=C1NC(=O)[C@@H](c2cn3c4c(cccc24)CCC3)[C@@H]1c1c[nH]c2ccccc12`, the half-maximal activity concentration (AC50) is 1.05 µM (active).

`O=C(Nc1nc2cccc(-c3ccc(CN4CCS(=O)(=O)CC4)cc3)n2n1)C1CC1`: the AC50 was 14.8 µM (active). As to `O=C(CCCCCCC(=O)Nc1ccc([C@H]2O[C@@H](CSc3nc(-c4ccccc4)c(-c4ccccc4)o3)C[C@@H](c3ccc(CO)cc3)O2)cc1)NO`, the molecule was classed as inactive. Take `CNC(=O)c1cc(Oc2ccc(NC(=O)Nc3ccc(Cl)c(C(F)(F)F)c3)c(F)c2)ccn1`: the AC50 is 16.6 µM (active).

With `Nc1cccc(-c2cc3c(Oc4cccc(O)c4)ncnc3[nH]2)c1`, the AC50 is 1.66 µM (active). With `CN(C)CC(=O)N1CCC(c2ccc(NC(=O)c3ncc(C#N)[nH]3)c(C3=CCCCC3)c2)CC1`, the half-maximal activity concentration (AC50) was 23.5 µM (active). Turning to `CS(=O)(=O)N1CCc2c(-c3cnc(N)nc3)nc(N3CCOCC3)nc21`, the AC50 was 1.86 µM (active). As for `CC(C)n1ncnc1-c1cn2c(n1)-c1ccc(O[C@@H](C)C(N)=O)cc1OCC2`, the AC50 is 1.32 µM (active). Consider `Cc1c[nH]c2ncnc(N3CCC(CN)(C(=O)Nc4cccc(OC(=O)N(C)C)c4)CC3)c12`, for which the molecule was called inactive. The same measure, in the same setting: to `Nc1ncc(C(=O)NC2CN(C(=O)C3CC3)C2)c2ccc(-c3cccc(F)c3)nc12` belongs “inactive”.

`N#C/C(=C1/Nc2ccccc2S1)c1ccnc(OCc2ccc(CN3CCOCC3)cc2)n1`: the AC50 was 14.8 µM (active). Still for that read-out and setting: in the case of `COC1=C2C[C@H](C)C[C@H](OC)[C@H](O)[C@@H](C)/C=C(/C)[C@H](OC(N)=O)[C@@H](OC)/C=C\C=C(\C)C(=O)NC(=CC1=O)C2=O` it was 0.235 µM (active).

Turning to `O=C(O)/C(S)=C/c1ccc(I)cc1`, the result was inactive. For `CN1c2ccccc2C(=O)N2CCc3c([nH]c4ccccc34)C21` (stereo not given), the AC50 is 2.95 µM (active).

On to `O=C1[C@H](Cc2ccc(O)cc2)N2C(=O)CCN(C(=O)NCc3ccccc3)[C@H]2CN1Cc1cccc2ccccc12`, for which the concentration at half-maximal activity (AC50) was 4.17 µM (active). As to `CCC(=C/[C@H](C)C/C=C/C(C)=C/[C@@H](C)C(=O)[C@@H](C)[C@H](O)[C@@H](C)C/C(C)=C/C(=O)O)/C=C/[C@@H]1OC(=O)C=C[C@@H]1C`, the AC50 was 0.00296 µM (active).

Take `O=c1ccn([C@@H]2O[C@H](CO)[C@@H](O)[C@@H]2F)c(=O)[nH]1`: the call was inactive. On to `CCNC(=O)Nc1ccc(-c2nc3c(c(N4CCOC[C@@H]4C)n2)CCN(C2COC2)C3)cc1`, for which the AC50 was 2.95 µM (active). Still for that read-out and setting: to `CC(C)(O)CC(=O)NCCn1ccc2ncnc(Nc3ccc(Oc4cccc(C(F)(F)F)c4)c(Cl)c3)c21` belongs 18.6 µM (active). On to `CC(=O)Oc1cc2c(s1)CCN(C(C(=O)C1CC1)c1ccccc1F)C2` (stereo not given), for which the molecule was called inactive. As to `Cc1cc(-c2nc3cc(F)ccc3s2)ccc1NC(=O)[C@@H](N)CCCCN`, the AC50 is 20.9 µM (active).

For `N#Cc1ccc(COC[C@H]2O[C@@H](n3c(NCc4ccc(Cl)c(Cl)c4)nc4c(N)ncnc43)[C@H](O)[C@@H]2O)cc1`, the concentration at half-maximal activity (AC50) is 14.8 µM (active). In the case of `CCn1c(=O)c(-c2ccn[nH]2)cc2c(C)nc(N)nc21`, the AC50 is 7.42 µM (active). Consider `C[C@@H]1Cc2c([nH]c3ccccc23)[C@@H](c2c(F)cc(/C=C/C(=O)O)cc2F)N1CC(C)(C)F`, for which the molecule was classed as inactive. As to `CC[C@@H]([C@H](C)O)n1ncn(-c2ccc(N3CCN(c4ccc(OCC5CO[C@@](Cn6cncn6)(c6ccc(F)cc6F)C5)cc4)CC3)cc2)c1=O` (stereo not given in full), the AC50 is 18.6 µM (active).

Take `Nc1ccn([C@@H]2O[C@H](CO)[C@@H](O)C2(F)F)c(=O)n1`: the AC50 is 0.0186 µM (active). Take `COc1cc2ncnc(Nc3cccc(Cl)c3)c2cc1OC`: the AC50 is 13.2 µM (active). On the same count and under the same terms, in the case of `CNC(=O)c1cc(COc2nnc(Nc3ccc(Cl)cc3)c3ccoc23)ccn1` it was 16.6 µM (active); in that of `O=C(Nc1ccc(OC(F)(F)Cl)cc1)c1cnc(N2CC[C@@H](O)C2)c(-c2ccn[nH]2)c1`, 23.5 µM (active). On to `CO[C@@H]1[C@@H](O)[C@H](O)[C@@H](n2c3c(Cl)cccc3c3c4c(c5c6cccc(Cl)c6[nH]c5c32)C(=O)NC4=O)O[C@H]1CO`, for which the AC50 was 0.105 µM (active). `CNc1nccc(-c2cccnc2Oc2cc(C(=O)Nc3cccc(C(F)(F)F)c3)ccc2C)n1`: the AC50 was 3.72 µM (active). Regarding `CC(C)=CCC/C(C)=C/CC/C(C)=C/CSc1ccccc1C(=O)O`, the call was inactive. The same measure, in the same setting: to `CCCc1cc(C)[nH]c(=O)c1CNC(=O)c1cc(-c2ccnc(N3CCN(C)CC3)c2)cc2c1cnn2C(C)C` belongs “inactive”; to `Clc1ccc2ncc(-c3cccc(NC4CNC4)n3)n2c1`, “inactive”.
